In the library only some 21% were active in any assay of this set; here they are far more common.
Giardia FBPA inh: inhibitors of Giardia lamblia fructose-1,6-bisphosphate aldolase; purified Giardia FBPA; Potency, µM (top dose mostly 59.6 µM), inactives show at the top dose activity, negative = inhibition, usual class: inhibitors; 290,000 tested, 0.71% active; also: potency is read from the fitted curve at half-maximal effect; % is scaled to controls: 0 for no effect and ±100 for the full control effect; nearly all actives have a fitted effect of over 55% in size
Target sequence (A8B2U2 whole entry, looked up): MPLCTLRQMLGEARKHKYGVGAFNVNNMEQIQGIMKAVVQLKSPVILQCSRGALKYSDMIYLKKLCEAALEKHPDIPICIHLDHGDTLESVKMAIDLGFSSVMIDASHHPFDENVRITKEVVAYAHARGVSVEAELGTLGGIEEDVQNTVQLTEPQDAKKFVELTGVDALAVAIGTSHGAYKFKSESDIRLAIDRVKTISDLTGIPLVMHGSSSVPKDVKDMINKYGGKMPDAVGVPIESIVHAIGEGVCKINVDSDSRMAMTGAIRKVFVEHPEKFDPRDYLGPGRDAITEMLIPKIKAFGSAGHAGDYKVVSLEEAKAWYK
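Giardia FBPA (40 nM reagent) was preincubated 10 min at RT with compound (up to 57.5 uM final), then substrate plus GAPDH/TPI/NAD/arsenate coupling system with diaphorase/resazurin was added; resorufin fluorescence (525/598 nm) was read after 20 min.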
NS1 function inh: blocks influenza NS1 protein function | Potency, µM (top dose mostly 46.1 µM), inactives show at the highest dose activity, positive = more growth | 270,000 tested, 0.4% active; calls by dose curve; also: potency is read from the fitted curve at half-maximal effect; actives are rising curves; nearly all actives have a fitted effect of over 50% in size
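Compounds were scored for reversing the slow growth caused by influenza A NS1 in S. cerevisiae, measured by optical density at 600 nm. Assay medium contained 2% galactose at pH 6.0; NS1-free yeast of the same strain were the positive control.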
Pf growth 48h: P. falciparum growth inhibition at 48 hours (one generation); 310,000 tested, 5.9% active; P. falciparum luciferase growth in erythrocytes, 48 h; Potency, µM (series often up to 28.7 µM), for inactives: at the top dose activity change, negative = inhibition, hits mostly inhibitors; also: potency is read from the fitted curve at half-maximal effect; % is scaled to controls: 0 for no effect and ±100 for the full control effect
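Here the parasites carry a stable luciferase gene and grow inside erythrocytes in Albumax-based RPMI medium with compound for one erythrocytic cycle. Activity is scored as loss of luminescent signal.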
CHX counter: counter-screen hit for Shiga toxin inhibitors, cycloheximide; cell reporter, cycloheximide protein synthesis inhibition counterscreen; max response, %; 300,000 tested, 12% active; AID 2314; in the data active = max response mostly above about 13%, no sharp cut-off; inactive = mostly below about 14%; also: read at 38.3 µM for the half of the compounds with a filed dose; 0% is about no effect
Shiga inhibitor: blocks Shiga toxin action in Vero cells. Vero cells, Shiga toxin protein synthesis inhibition reporter. inhibition, % at 38.7 µM. 290,000 tested, 9.2% active. AID 2315; in the data active = inhibition mostly above about 28%, no sharp cut-off; inactive = mostly below about 43%; also: 0% is about no effect
Pf growth 96h: inhibits malaria parasite growth, 96 h; P. falciparum luciferase reporter growth, 96 h; Potency, µM (titrated, usually from 28.7 µM), for inactives: at the top dose activity change, negative = inhibition, usual class: inhibitors; 320,000 tested, 6.9% active; also: potency is read from the fitted curve at half-maximal effect; % is scaled to controls: 0 for no effect and ±100 for the full control effect
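Cell-based qHTS: luciferase-tagged P. falciparum in erythrocytes (2% hematocrit, 0.05% parasitemia final) incubated with compounds for 96 hours, 37 C, 5% CO2; luciferase detection reagent then added and luminescence measured.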
* hit, by the source's call; ? = inconclusive; . = no result given; [ ] = dose if it differs, or a comment. Unless noted, calls follow the shape of the dose curve; as a rule, active = well fitted curve in the direction sought with a large enough effect; inconclusive = small, poorly fitted or top-dose-only effect, or another doubt; inactive = no such curve, though single readings can be large; an effect the other way counts as inactive or inconclusive.

SMILES	Giardia FBPA inh	NS1 function inh	Pf growth 48h	CHX counter	Shiga inhibitor	Pf growth 96h
O=C(Nc1ccc(N2CCOCC2)cc1)c1cc(-c2ccncc2)nc2ccccc12	-1%	3%	?	-1	-19	?
CCO/C(C)=N/n1c2nc3ccccc3nc2c2c(=O)n(CC(C)C)c(C)nc21	-3%	-3%	2.9µM*	-2	-12	2.3µM*
Cc1ccc(NC(=O)C2C3C=CC4(O3)C2C(=O)N(CCCN2CCOCC2)C4C(=O)NC2CCCCC2)cc1Cl (centres undefined)	-2%	1%	2%	-5	22	2.1µM*
Cc1csc(NC(=O)c2ccc3c(c2)OCO3)n1	-3%	-13%	188%	31*	71*	28%
COc1ccc(/C=C/c2c([N+](=O)[O-])c(=O)n(C)c(=O)n2C)cc1	0%	.	?	1	-10	13µM*
C[C@@H]1/C=C\CC(=O)OC[C@H](C)C(=O)N2CCC[C@@H]2C(=O)OC1	3%[12.9 µM]	.	.	.	.	.
Cc1noc(C)c1C(=O)N1CCC2(CCCN(Cc3nccs3)C2)CC1	5%	.	.	.	.	.
COc1cc(CNCCO)cc(Br)c1OCc1ccccc1Cl	1%	-2%	?	-5	-13	12µM*
Clc1ccc(Cl)c2sc(N3CCOCC3)nc12	.	-3%	.	.	.	.
CN(C)c1ccc(-c2nc(NCc3cccnc3)c3ccccc3n2)cc1	-11%	.	.	.	.	.
NNC(=O)c1cc(Br)cs1	4%	3%	19%	26	33*	32%
Cc1ccc(NC(=O)NCCCN2CCOCC2)cc1	0%	4%	-6%	-2	16	7%
O=c1cc(Cl)[nH]c(=O)n1CCNc1ncc(C(F)(F)F)cc1Cl	4%	-47%	18%	36*	94*	36%
COc1ccccc1C(=O)NCC1CCN(c2ccc(S(=O)(=O)N3CCOCC3)cc2)CC1	7%	-5%	.	4	-11	3.3µM*
CC(C)C[C@H]1CN=C(Nc2ccccc2)N1CCCC1CCCC1	4%	-40%	?	-3	-2	12µM*
CCOc1ccc(Cl)cc1S(=O)(=O)N1CCC(C(=O)N2CCCC2)CC1	.	-8%	-6%	1	-4	?
FC(F)(F)c1nnc(-c2ccccc2)nc1Sc1ccc(Cl)cc1	-5%	2%	?	-1	-2	-1%
CCCC(=O)N1CCN(c2ccc(NC(=O)c3cccs3)cc2)CC1	8%	.	15%	5	13	2%
CN(Cc1ccccc1)C(=O)CCC1CCN(C(=O)CCC(F)(F)F)CC1	-2%	-14%	12%	32*	.	1%
Cc1noc(C)c1COc1ccc(C(=O)Nc2ncccc2O)cc1	.	.	7.4µM*	.	.	?
CCC(=O)N1c2ccc(S(=O)(=O)NCCc3ccc(OC)c(OC)c3)cc2CC1C (centres undefined)	.	-18%	-6%	-11	-4	12%
COc1ccc(C(c2sc3nc(C)nn3c2O)N2CCN(CCO)CC2)cc1OC (centres undefined)	-9%	-3%	13%	-3	-8	-1%
Cc1cccc(-n2ccnc2SCC(=O)O)c1C	15%	-1%	0%	-3	4	23%
O=C(C1CCN(S(=O)(=O)c2ccccc2)CC1)N1CCCCC1	6%	10%	23%	-5	-7	380%
COc1ccccc1-c1cc(C(=O)N2CCc3ccccc3C2)no1	.	-84%	.	.	.	.
SMILES	Giardia FBPA inh	NS1 function inh	Pf growth 48h	CHX counter	Shiga inhibitor	Pf growth 96h
O=[N+]([O-])c1cc(C(F)(F)F)cc([N+](=O)[O-])c1N1CCN(S(=O)(=O)c2ccccc2)CC1	-1%	3%	?	-4	-4	15µM*
C=CCOc1c(Cl)cc(C2NC(=O)NC(C)=C2C(=O)OC)cc1Cl (centres undefined)	3%	3%	9.3µM*	-4	-6	.
CC(C)(C)C(CCl)C(=O)NN=C(c1ccccc1)c1ccccc1 (centres undefined)	.	.	-10%	.	.	39%
O=c1ccc2ccc(OS(=O)(=O)O)cc2o1	-1%	.	.	4	-2	.
NCCCCCc1cnc[nH]1	?	.	.	-2	16	.
COc1ccc(Cc2nnc(Nc3ccc4c(c3)OCCO4)[nH]c2=O)cc1	1%	.	-20%	2	13	?
CCCS(=O)(=O)c1c(S(=O)(=O)CCC)c2c(N)cccn2c1C(=O)c1ccc(F)cc1	?	?	10µM*	-2	-5	47%
Cc1cc(C)nc(N(C#N)Cc2ccc(Cl)cc2)n1	3%	1%	14%	-3	43	13µM*
Cc1ccccc1CC(=O)Nc1cccc(S(=O)(=O)N2CCCC2)c1	.	.	?	.	.	-9%
C=C(C)CNC(=S)N/N=C(\C)c1cccc(NC(C)=O)c1	?	.	19%	-3	3	?
COc1cc2ncnc(NCc3ccc4c(c3)OCO4)c2cc1OC	0%	-1%	12µM*	-1	-5	?
COc1ccc(N(C)S(=O)(=O)c2cccc(C(=O)Nc3ccc(-n4cnnn4)cc3)c2)cc1	-1%	-20%	10µM*	-3	-16	?
CCc1ccc(-c2cc(C)no2)cc1S(=O)(=O)NCCc1ccccc1	4%	-49%	-30%	35*	19	?
Cc1ccc(/C=C/C(=O)CCC(=O)O)cc1	11%	1%	31%	35*	64*	20%
CC(=O)N1CCCN(Cc2cn(-c3cc(C)ccc3C)nc2-c2ccccc2)CC1	3%	1%	17µM*	-2	-9	-18%
CC1CCCN(C(=O)c2sc3cc([N+](=O)[O-])ccc3c2Cl)C1 (centres undefined)	2%	-10%	?	32*	85*	22%
COc1ccc(C(=O)Oc2ccc(C(c3c(C)[nH][nH]c3=O)c3c(C)[nH][nH]c3=O)cc2OC)cc1	.	.	.	-14	-5	.
CCOC(=O)c1c(C)[nH]c(C(=O)OCc2ccc(F)cc2)c1C	.	1%	182%	50*	72*	158%

Assay outcomes deposited in PubChem BioAssay by National Center for Advancing Translational Sciences (NCATS).
